# Test results: PubChem BioAssay AID504834 (National Center for Advancing Translational Sciences (NCATS), 2011)
# About 22,000 (6.9%) of roughly 320,000 compounds were called active. Another 27% or so got no clear call; they are omitted. Many of the other results were omitted from the sample, so actives are more common in it than they were. Values without a mark were called inactive. Calls follow the shape of the dose curve; as a rule, active = well fitted inhibition curve with a large enough effect; inconclusive = small, poorly fitted or top-dose-only effect, or another doubt; inactive = no such curve, though single readings can be large or run the other way.
# Test: Primary qHTS for delayed death inhibitors of the malarial parasite plastid, 96 hour incubation
# Details: P. falciparum luciferase reporter growth; series mostly up to 28.7 µM; activity change, negative = inhibition: at the top concentration
# Source text: The goal of this screen is to discover new antimalarial compounds that act by inhibiting the development of the apicoplast in the malarial parasite Plasmodium falciparum. The biochemical processes that make this organelle essential for erythrocytic stage parasites are not well understood. However, antibiotics such as azithromycin and tetracycline, which target the apicoplast translational machinery, have a potent antimalarial effect.
# We have developed a cell-based assay that measures parasite growth based on the expression of an integrated copy of a firefly luciferase reporter. To detect small molecules that cause this "delayed death" phenotype, erythrocytes infected with the luciferase-expressing parasites were incubated with compounds for either one or two generations, corresponding to 48 and 96 hours, respectively. Compounds that inhibit parasite growth in the second generation, but not the first, should be enriched in antimalarials that target the apicoplast. Growth inhibition is detected by a decrease in luciferase activity.
# Assay Provider: David Fidock and Eric Ekland, Columbia University
# Keywords: NIH Roadmap, MLPCN, MLI, MLSMR, qHTS, NCGC, qHTS, malaria, luciferase, viability
# Four microliters of infected erythrocytes (2% hematocrit, 0.05% parasitemia final concentration) in culture medium were dispensed and the plates incubated for 96 hours at 37 C in 5% CO2. Two microliters of luciferase detection reagent was added and luminescence was detected by a ViewLux (PerkinElmer) reader.
# % is scaled to controls: 0 for no effect and ±100 for the full control effect; potency is read from the fitted curve at half-maximal effect.
SMILES,"activity change, negative = inhibition [%]",Potency
NNC(=O)c1ccc(COCC(F)(F)C(F)F)cc1,-23.4,
Cc1cccc([C@@H]2[C@@H]3C(=O)N(Cc4ccccc4)C(=O)[C@@H]3[C@]3(Cc4ccc(Cl)cc4)C(=O)N(c4cccc(Cl)c4)C(=O)N23)c1,-22.4,
CCOC(=O)C1(Cc2ccc(O)cc2)NC(c2ccccc2F)C2C(=O)N(C)C(=O)C21 (centres undefined),122,
CCN1C(=NCCc2cccnc2)N[C@@H](c2ccccc2)[C@H](C(=O)OC)[C@H]1C,,7.38 µM (active)
COc1ccccc1NC(=O)C(C)OC(=O)CC1CCCC1 (centres undefined),30.8,
Cc1ccccc1NC(=O)Cn1c(=O)n(CC2CCCO2)c(=O)c2ccccc21 (centres undefined),,2.33 µM (active)
O=C(Cc1ccc(F)cc1)N/N=C/c1ccc2c(c1)OCO2,94.1,
O=S(=O)(O)c1nc2ccccc2n1Cc1ccc(Cl)cc1Cl,6.21,
CCOC(=O)N1CCN(C(=O)c2ccc(S(=O)(=O)Nc3cccc(C(F)(F)F)c3)cc2)CC1,-11,
COc1ccc(C2C(C#N)=C(N)N(c3ncn[nH]3)C3=C2C(=O)CCC3)cc1 (centres undefined),0,
COc1ccc(NC(=O)CSc2nnc(Cc3ccccc3)c(=O)n2N)cc1,-0.315,
CCNC(=S)N1CCN(C(=O)c2ccco2)CC1,46.8,
COc1ccc2c(c1)N(C)/C(=C1/SC(=S)N(NC(C)=O)C1=O)S2,0,
CCOC(=O)NN1C(=O)c2ccccc2NC1c1ccccc1O (centres undefined),,14.7 µM (active)
CCOC(=O)c1cccnc1NC(=O)c1ccncc1,18.8,
CCCCn1c(N)c(N(CC(C)C)C(=O)c2cccc(S(=O)(=O)N3CCN(C(C)=O)CC3)c2)c(=O)[nH]c1=O,-22.4,
O=c1c(-c2cccc(Cl)c2)c[nH]n1-c1ccccc1,,7.38 µM (active)
CN1CCN(Cc2c(C(=O)N3CCc4ccccc4C3)nc3ccc(Cl)cn23)CC1,-8.15,
COc1ccc([N+](=O)[O-])cc1N(CC(O)CN(CC(C)C)CC(C)C)S(=O)(=O)c1ccc(C)cc1 (centres undefined),-6.94,
Cc1[nH]nc(-c2ccc(OCc3cnn(-c4ccccc4)c3)cc2O)c1Oc1ccc(Cl)cc1,,13.1 µM (active)
COc1ccc(NC(=O)C2CCCN(S(=O)(=O)c3cccc4cccnc34)C2)cc1 (centres undefined),63.6,
COc1ccc(-n2nnnc2SCC(=O)Nc2ccccc2)cc1,5.45,
O=S(=O)(NCc1ccccc1Br)c1ccccc1Br,-12.7,
COC(=O)c1sccc1NC(=O)COc1ccc(Cl)cc1,8.06,
COc1ccccc1C(=O)Nc1ccc(OCC(=O)N2CCCCC2)cc1,-28.2,
CCc1cccc(C)c1N(C(=O)Cn1c(CO)nc2ccccc21)C(C)COC (centres undefined),0.927,
Cc1[nH]n(C(N)=S)c(=O)c1N=Nc1ccc(Cl)cc1Cl,51.3,

SMILES,"activity change, negative = inhibition [%]",Potency
CCn1c(SC(C)C(=O)Nc2ccc(N3CCOCC3)cc2)nnc1-c1ccco1 (centres undefined),3.27,
CC1(c2ccc3ccccc3c2)NC(=O)NC1=O (centres undefined),15.2,
Cc1ccc(-n2c(O)c(C=Nc3ccc(S(=O)(=O)Nc4ncccn4)cc3)c3ccccc3c2=O)cc1C,38.1,
Cc1cccc(C(=O)N2CCCC(Nc3ccc(C(C)C)cc3)C2)n1 (centres undefined),25.2,
Cc1nc2ccc(S(=O)(=O)NCC(=O)O)cc2s1,,16.5 µM (active)
CN(c1cccc(NC(=O)Nc2ccc(Cl)cc2)c1)S(C)(=O)=O,0,
Cn1ccsc1=NC(=O)c1cc(S(=O)(=O)N2CCOCC2)ccc1Cl,-14.7,
COc1ccc(C(C)NC(=S)NC2CCCCC2)cc1OC (centres undefined),,10.4 µM (active)
CC(OC(=O)CN1C(=O)c2ccccc2C1=O)C(=O)c1ccccc1 (centres undefined),13.1,
COc1cc(C(=O)N[C@@H](C)C(=O)NCc2ccco2)cc(OC)c1OC,16,
Cc1cccc(OCCNC(=O)CSc2ccc(C(F)(F)F)cc2[N+](=O)[O-])c1,331,
COc1cc(NC(=O)C2=CC(c3ccco3)=NS(=O)(=O)N2C)cc(OC)c1OC,10.9,
CCN(CC(=O)Nc1cc(Cl)ccc1C)C(=O)CN1C(=O)NC2(CCCC2)C1=O,3.37,
CNS(=O)(=O)c1cccc(C(=O)NCC2CCCCC2)c1,17.8,
CC(CN1CCOCC1)c1ccccc1 (centres undefined),25.6,
COc1ccc(CNS(=O)(=O)c2ccc(-c3cnc(C4CC4)o3)cc2)cc1,,10.4 µM (active)
CCOc1cc(C)ccc1OCc1nnc(SCC(=O)Nc2cccc(C(=O)O)c2)n1-c1ccccc1,45,
COC(=O)c1ccccc1NC(=O)CSc1ccccn1,,2.94 µM (active)
Cc1ccc(S(=O)(=O)N(Cc2ccccc2)c2ccccn2)cc1[N+](=O)[O-],-14.9,
CCOc1ccc(S(=O)(=O)Nc2ccc(S(=O)(=O)Nc3cc(OC)ccc3OC)cc2)cc1,-5.22,
CCCc1cc(C(=O)N2CCCC(CO)(CCCc3ccccc3)C2)n(C)n1 (centres undefined),-2.8,
c1ccc(-c2cc3c(NCC4COc5ccccc5O4)ncnc3s2)cc1 (centres undefined),,10.4 µM (active)
O=C(Cc1ccc(Cl)cc1)NC(=S)Nc1ccccc1O,45.3,
CCCCn1c(N)c(N(CCC(C)C)C(=O)c2ccc([N+](=O)[O-])o2)c(=O)[nH]c1=O,-27.6,
Cn1nccc1C(=O)N1CCCC(C(=O)c2ccc(Oc3ccccc3)cc2)C1 (centres undefined),,2.94 µM (active)
CCOC(=O)N1CCC(NC(=O)Cc2cn(C)c3ccccc23)CC1,34.3,
CCOC(CNC(=O)C(=O)NCC(c1ccco1)N1CCN(c2ccc(OC)cc2)CC1)OCC (centres undefined),37.7,
